# Source: PubChem BioAssay (EPA / NIEHS)
# Inconclusive results are not listed. Active and inactive are the calls of the source. How the source made its calls: active means hit-call score of the fitted dose curve at least 0.9, where 1 is the maximum; inconclusive means response in the unintended direction; inactive means score below 0.9.
# Assays:
# [1] = molecular target: Estrogen receptor beta (Homo sapiens) (UniProt Q92731); test: ATG_hERb_XSP1: Attagene TRANS-FACTORIAL Multi-Species (XSP1) HepG2 Assay for human Estrogen Receptor (ESR2) (AID 2283788)
# Sequence of Estrogen receptor beta (Homo sapiens) (Q92731 whole entry, looked up, the tested form may be a part): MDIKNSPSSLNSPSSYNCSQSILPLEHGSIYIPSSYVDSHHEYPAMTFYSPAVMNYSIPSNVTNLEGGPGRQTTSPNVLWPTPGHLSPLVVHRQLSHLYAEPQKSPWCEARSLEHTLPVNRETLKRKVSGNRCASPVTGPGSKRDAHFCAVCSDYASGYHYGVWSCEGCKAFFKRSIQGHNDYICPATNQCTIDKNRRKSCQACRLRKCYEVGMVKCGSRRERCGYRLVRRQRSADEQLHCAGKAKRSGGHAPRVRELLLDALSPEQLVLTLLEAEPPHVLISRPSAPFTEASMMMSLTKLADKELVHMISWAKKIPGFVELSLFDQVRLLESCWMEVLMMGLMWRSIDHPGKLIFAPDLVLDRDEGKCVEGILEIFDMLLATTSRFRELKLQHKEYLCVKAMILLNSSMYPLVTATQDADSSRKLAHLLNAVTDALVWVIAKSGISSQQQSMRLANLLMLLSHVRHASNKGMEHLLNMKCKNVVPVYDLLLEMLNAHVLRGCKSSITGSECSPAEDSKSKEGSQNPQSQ
# Procedure, shortened: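 Multiplexed trans-activation in transfected HepG2: ERβ-Gal4 reporter transcripts after 24 h treatment, detected by RT-PCR plus capillary electrophoresis.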
# [2] = molecular target: GAL4 Transcription Factor (Internal Marker), GAL4 (gene 855828) (UniProt P04386); test: ATG_GAL4_XSP1: Attagene TRANS-FACTORIAL Multi-Species (XSP1) HepG2 Assay for GAL4 Transcription Factor (Internal Marker) (AID 2283789)
# Sequence of GAL4 Transcription Factor (Internal Marker), GAL4 (gene 855828) (P04386 whole entry, looked up, the tested form may be a part): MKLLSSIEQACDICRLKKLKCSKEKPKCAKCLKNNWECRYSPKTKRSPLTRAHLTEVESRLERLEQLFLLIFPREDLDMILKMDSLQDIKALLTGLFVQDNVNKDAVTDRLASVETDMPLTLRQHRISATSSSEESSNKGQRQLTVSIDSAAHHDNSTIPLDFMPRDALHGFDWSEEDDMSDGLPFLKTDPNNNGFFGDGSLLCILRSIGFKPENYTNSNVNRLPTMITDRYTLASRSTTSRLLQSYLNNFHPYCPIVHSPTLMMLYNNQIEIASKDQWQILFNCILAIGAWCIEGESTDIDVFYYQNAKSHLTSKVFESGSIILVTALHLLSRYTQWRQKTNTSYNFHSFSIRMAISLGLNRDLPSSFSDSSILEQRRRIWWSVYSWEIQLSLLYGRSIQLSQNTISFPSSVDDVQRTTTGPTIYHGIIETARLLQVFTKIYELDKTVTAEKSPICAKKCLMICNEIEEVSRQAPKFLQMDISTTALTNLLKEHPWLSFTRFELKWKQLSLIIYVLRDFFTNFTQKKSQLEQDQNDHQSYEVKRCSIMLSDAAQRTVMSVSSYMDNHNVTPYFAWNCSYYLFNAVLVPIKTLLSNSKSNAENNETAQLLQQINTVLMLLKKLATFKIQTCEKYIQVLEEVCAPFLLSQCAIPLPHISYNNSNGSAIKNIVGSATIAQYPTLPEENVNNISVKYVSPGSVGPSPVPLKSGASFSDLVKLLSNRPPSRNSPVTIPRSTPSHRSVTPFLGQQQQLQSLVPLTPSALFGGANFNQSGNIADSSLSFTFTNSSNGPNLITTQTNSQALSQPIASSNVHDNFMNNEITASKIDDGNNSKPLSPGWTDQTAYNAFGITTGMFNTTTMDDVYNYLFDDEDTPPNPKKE
# Procedure: (§1) ATG_XSP1_multi-species_TRANS is a cell-based, multiplexed assay created by modifying the existing Attagene TRANS-FACTORIAL system to include a panel of nuclear receptors from some or all the following species: human (Homo sapiens), mouse (Mus musculus), frog (Xenopus laevis), zebrafish (Danio rerio), chicken (Gallus gallus), and turtle (Chrysemys picta). The ECOTOX-FACTORIAL format uses HepG2, a human liver cell line, with measurements taken at 24 hours after chemical dosing in a 24-well plate. Xsp1 included 3 nM 6-alpha-fluorotestosterone to partially stimulate the androgen receptor.ATG_GAL4_XSP1 is one of 29 assay components measured or calculated from the ATG_XSP1_multi-species_TRANS assay. It is designed to make measurements of mRNA induction, a form of inducible reporter, as detected with fluorescence intensity signals by Reverse transcription polymerase chain reaction (RT-PCR) and Capillary electrophoresis technology.This assay endpoint, ATG_GAL4_XSP1, was analyzed in the positive analysis fitting direction relative to DMSO as the negative control and baseline of activity. […] Furthermore, this assay endpoint can be referred to as a secondary readout, because this assay has produced multiple assay endpoints where this one serves a background control function. […]
# [3] = ATG_M_06_XSP1: Attagene TRANS-FACTORIAL Multi-Species (XSP1) HepG2 Assay for M06 Transcription Factor (Internal Marker) (AID 2283790)
# Procedure, shortened: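 This background-control readout tracks M06 reporter mRNA, measured by RT-PCR and capillary electrophoresis. HepG2 cells transiently carrying the GAL4-UAS reporter panel were dosed for 24 h with 3 nM 6-alpha-fluorotestosterone added for partial AR stimulation; increases were scored relative to DMSO.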
# [4] = ATG_M_61_XSP1: Attagene TRANS-FACTORIAL Multi-Species (XSP1) HepG2 Assay for M61 Transcription Factor (Internal Marker) (AID 2283797)
# Procedure: as §1, with “receptor.ATG_M_61_XSP1” for “receptor.ATG_GAL4_XSP1”, “ATG_M_61_XSP1,” for “ATG_GAL4_XSP1,”
# [5] = molecular target: mouse Peroxisome Proliferator-activated Receptor gamma (PPARg), Pparg (gene 19016) (UniProt P37238); test: ATG_mPPARg_XSP1: Attagene TRANS-FACTORIAL Multi-Species (XSP1) HepG2 Assay for mouse Peroxisome Proliferator-activated Receptor gamma (PPARg) (AID 2283802)
# Sequence of mouse Peroxisome Proliferator-activated Receptor gamma (PPARg), Pparg (gene 19016) (P37238 whole entry, looked up, the tested form may be a part): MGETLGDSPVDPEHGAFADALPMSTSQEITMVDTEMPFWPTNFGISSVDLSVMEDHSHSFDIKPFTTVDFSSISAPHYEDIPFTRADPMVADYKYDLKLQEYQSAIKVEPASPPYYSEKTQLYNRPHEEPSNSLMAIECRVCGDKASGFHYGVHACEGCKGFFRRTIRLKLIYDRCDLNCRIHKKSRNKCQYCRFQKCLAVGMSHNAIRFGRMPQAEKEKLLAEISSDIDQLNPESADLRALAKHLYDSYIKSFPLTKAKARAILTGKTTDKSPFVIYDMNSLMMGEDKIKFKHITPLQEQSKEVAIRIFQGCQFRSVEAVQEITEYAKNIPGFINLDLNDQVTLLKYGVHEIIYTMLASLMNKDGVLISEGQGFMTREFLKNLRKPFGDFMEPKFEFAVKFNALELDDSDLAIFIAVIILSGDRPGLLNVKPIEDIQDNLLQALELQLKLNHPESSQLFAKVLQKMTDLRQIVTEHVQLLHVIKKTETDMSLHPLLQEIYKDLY
# Procedure, shortened: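 Readout is reporter mRNA induction, measured by RT-PCR with 6-FAM labelling, HpaI digestion and capillary electrophoresis, 24 h post-dose relative to DMSO. Transient multi-reporter transfection of human HepG2 with mouse PPARg–GAL4 fusion; 3 nM 6-alpha-fluorotestosterone included.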
# [6] = molecular target: Nuclear receptor subfamily 1 group I member 2 (Mus musculus) (UniProt O54915); test: ATG_mPXR_XSP1: Attagene TRANS-FACTORIAL Multi-Species (XSP1) HepG2 Assay for mouse Pregnane X Receptor (PXR) (AID 2283803)
# Sequence of Nuclear receptor subfamily 1 group I member 2 (Mus musculus) (O54915 whole entry, looked up, the tested form may be a part): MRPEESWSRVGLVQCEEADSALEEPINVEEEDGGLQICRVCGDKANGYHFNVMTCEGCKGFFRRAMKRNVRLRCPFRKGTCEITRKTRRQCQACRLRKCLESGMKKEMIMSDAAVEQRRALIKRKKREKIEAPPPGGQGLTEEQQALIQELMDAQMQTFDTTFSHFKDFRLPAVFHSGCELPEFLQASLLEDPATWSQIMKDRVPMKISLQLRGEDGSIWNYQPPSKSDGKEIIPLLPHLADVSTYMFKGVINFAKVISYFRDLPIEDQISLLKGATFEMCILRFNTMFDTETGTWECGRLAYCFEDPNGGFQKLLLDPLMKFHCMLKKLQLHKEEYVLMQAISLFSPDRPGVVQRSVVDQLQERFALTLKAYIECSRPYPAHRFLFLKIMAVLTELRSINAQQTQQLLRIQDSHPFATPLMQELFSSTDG
# Procedure, shortened: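 Transiently transfected HepG2 cells expressing a receptor-Gal4 chimera drive a GAL4-UAS reporter; 3 nM 6-alpha-fluorotestosterone included. Reporter mRNA read 24 h post-dose by RT-PCR and capillary electrophoresis; gain of signal relative to DMSO.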
# [7] = molecular target: frog Thyroid hormone Receptor alpha (TRa), thra-a (gene 397942) (UniProt P15204); test: ATG_frTRa_XSP1: Attagene TRANS-FACTORIAL Multi-Species (XSP1) HepG2 Assay for frog Thyroid hormone Receptor alpha (TRa) (AID 2283804)
# Sequence of frog Thyroid hormone Receptor alpha (TRa), thra-a (gene 397942) (P15204 whole entry, looked up, the tested form may be a part): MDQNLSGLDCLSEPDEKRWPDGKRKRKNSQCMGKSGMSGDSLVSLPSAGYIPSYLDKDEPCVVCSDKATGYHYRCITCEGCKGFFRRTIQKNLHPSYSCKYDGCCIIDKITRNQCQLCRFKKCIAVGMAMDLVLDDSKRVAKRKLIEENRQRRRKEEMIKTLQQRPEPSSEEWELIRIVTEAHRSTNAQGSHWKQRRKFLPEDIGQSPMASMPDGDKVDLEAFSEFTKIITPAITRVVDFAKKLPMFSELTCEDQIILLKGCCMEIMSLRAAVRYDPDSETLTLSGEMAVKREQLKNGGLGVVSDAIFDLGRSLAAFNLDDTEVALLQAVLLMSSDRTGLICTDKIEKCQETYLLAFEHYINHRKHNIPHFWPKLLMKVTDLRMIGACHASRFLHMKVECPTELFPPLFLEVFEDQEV
# Procedure, shortened: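 Reporter transcript induction, measured by RT-PCR with 6-FAM labelling and capillary electrophoresis, 24 hr after dosing transiently transfected HepG2 cells expressing a frog TRa-GAL4 fusion; medium contained 3 nM 6-alpha-fluorotestosterone; increase over DMSO scored.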
# [8] = molecular target: human Thyroid hormone Receptor alpha (TRa), THRA (gene 7067) (UniProt P10827); test: ATG_hTRa_XSP1: Attagene TRANS-FACTORIAL Multi-Species (XSP1) HepG2 Assay for human Thyroid hormone Receptor alpha (TRa) (AID 2283805)
# Sequence of human Thyroid hormone Receptor alpha (TRa), THRA (gene 7067) (P10827 whole entry, looked up, the tested form may be a part): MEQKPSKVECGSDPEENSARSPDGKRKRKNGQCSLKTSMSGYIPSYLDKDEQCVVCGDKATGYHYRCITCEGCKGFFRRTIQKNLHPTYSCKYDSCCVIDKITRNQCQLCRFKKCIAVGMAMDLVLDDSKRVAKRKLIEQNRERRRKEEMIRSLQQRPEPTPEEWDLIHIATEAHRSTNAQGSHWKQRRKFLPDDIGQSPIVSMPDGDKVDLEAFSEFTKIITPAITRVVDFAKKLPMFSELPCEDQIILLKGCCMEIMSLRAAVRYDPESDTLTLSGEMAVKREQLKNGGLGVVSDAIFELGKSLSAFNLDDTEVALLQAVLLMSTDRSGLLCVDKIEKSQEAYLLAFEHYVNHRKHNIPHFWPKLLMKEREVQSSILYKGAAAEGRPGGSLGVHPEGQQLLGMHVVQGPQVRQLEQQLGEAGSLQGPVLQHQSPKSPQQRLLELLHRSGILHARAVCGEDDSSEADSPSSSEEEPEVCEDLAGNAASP
# Procedure, shortened: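 Reporter transcripts from the human TRa-Gal4 TRANS unit quantified by RT-PCR, fluorescent labeling and capillary electrophoresis after 24 hours of chemical exposure in transfected HepG2 cells; medium contains 3 nM 6-alpha-fluorotestosterone. Positive direction fit against DMSO.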
# [9] = test system: turtle Thyroid Hormone Receptor, alpha (TRa), gene 101949057; test: ATG_trTRa_XSP1: Attagene TRANS-FACTORIAL Multi-Species (XSP1) HepG2 Assay for turtle Thyroid Hormone Receptor, alpha (TRa) (AID 2283806)
# Procedure, shortened: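 After 24 h chemical exposure, reporter transcripts were measured by RT-PCR with fluorescent primer extension, HpaI digestion and capillary electrophoresis. Cells were transiently transfected HepG2 expressing exogenous NR-Gal4 chimeras; medium contained 3 nM 6-alpha-fluorotestosterone; fitted upward relative to DMSO.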
# [10] = molecular target: zebrafish Thyroid Hormone Receptor alpha (TRa), thraa (gene 30670) (UniProt Q98867); test: ATG_zfTRa_XSP1: Attagene TRANS-FACTORIAL Multi-Species (XSP1) HepG2 Assay for zebrafish Thyroid Hormone Receptor alpha (TRa) (AID 2283807)
# Sequence of zebrafish Thyroid Hormone Receptor alpha (TRa), thraa (gene 30670) (Q98867 whole entry, looked up, the tested form may be a part): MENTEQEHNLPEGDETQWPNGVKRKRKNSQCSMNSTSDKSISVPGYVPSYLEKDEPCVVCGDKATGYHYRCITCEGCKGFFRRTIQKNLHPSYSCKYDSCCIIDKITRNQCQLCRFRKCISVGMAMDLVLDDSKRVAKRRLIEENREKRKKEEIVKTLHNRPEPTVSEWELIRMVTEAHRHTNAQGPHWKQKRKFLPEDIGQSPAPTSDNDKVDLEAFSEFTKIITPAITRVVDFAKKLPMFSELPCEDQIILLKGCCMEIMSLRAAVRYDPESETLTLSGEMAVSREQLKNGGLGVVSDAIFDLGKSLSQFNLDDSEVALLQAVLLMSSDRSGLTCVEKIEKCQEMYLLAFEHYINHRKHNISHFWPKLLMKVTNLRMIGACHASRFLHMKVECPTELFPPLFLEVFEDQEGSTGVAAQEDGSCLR
# Procedure: as §1, with “receptor.ATG_zfTRa_XSP1” for “receptor.ATG_GAL4_XSP1”, “technology.The” for “technology.This”, “endpoint ATG_zfTRa_XSP1” for “endpoint, ATG_GAL4_XSP1,”, “primary” for “secondary”, “reporter gene” for “background control”
smiles,measurement,setting,value
O=C(c1ccc(O)cc1)c1ccc(O)cc1O,AC50,[1],531 nM (active)
same,outcome,[2],inactive
same,outcome,[3],inactive
same,outcome,[4],inactive
same,outcome,[5],inactive
same,outcome,[6],inactive
same,outcome,[7],inactive
same,outcome,[8],inactive
same,outcome,[9],inactive
same,outcome,[10],inactive
